Reference: the supplement of paper PMC6555819

Key:
Experiment in all cases: PBM binding z-score (relative to random genomic background probes); higher = stronger binding; sequences stand for … in GC…GCGATTGACAGCGTAGAATGAAGG
[1] = system: PPARg:RXRa DBDmut IVT, anti-RXR (DBD mutation: RXRa K156A/R161A, NR concentration 270 nM, RXRa partner concentration 90 nM)
Outline: (§1)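 For binding z-scores, the reference was random background probes on custom Agilent 4×180K protein-binding microarrays. These arrays were incubated 1 h with ligand-free nuclear receptor dimers in PBS pH 7.4, 2% milk, 0.02% Triton X-100, 1 mM DTT, 0.2 mg/mL BSA and 0.4 mg/ml salmon testes DNA. Fluorescence was scanned after antibody detection of each partner (one per run) and regression-normalized.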

[2] = system: PPARg:RXRa IVT, anti-PPARg (NR concentration 270 nM, RXRa partner concentration 90 nM)
Outline: as §1

[3] = system: PPARg DBDmut:RXRa IVT, anti-PPARg (DBD mutation: PPARg1 K132A/R137A, NR concentration 270 nM, RXRa partner concentration 90 nM)
Outline: as §1

[4] = system: PPARg DBDmut IVT, anti-PPARg (DBD mutation: PPARg1 K132A/R137A, NR concentration 270 nM)
Outline: as §1

[5] = system: PPARg homodimer (NR concentration 180 nM)
Outline: as §1

[6] = system: PXR:RXRa (NR concentration 270 nM, RXRa partner concentration 90 nM)
Outline: as §1

[7] = system: PXR homodimer (NR concentration 270 nM)
Outline: as §1

[8] = system: RARa:RXR (NR concentration 270 nM, RXRa partner concentration 90 nM)
Outline: as §1

[9] = system: RARa homodimer (NR concentration 270 nM)
Outline: as §1

[10] = system: RARb:RXRa (NR concentration 270 nM, RXRa partner concentration 90 nM)
Outline: as §1

[11] = system: RARb homodimer (NR concentration 270 nM)
Outline: as §1

[12] = system: RARg:RXRa (NR concentration 270 nM, RXRa partner concentration 90 nM)
Outline: as §1

[13] = system: RARg homodimer (NR concentration 270 nM)
Outline: as §1

[14] = system: RXRa DBDmut IVT, anti-RXR (DBD mutation: RXRa K156A/R161A, NR concentration 90 nM)
Outline: as §1

[15] = system: RXRa homodimer (NR concentration 180 nM)
Outline: as §1

[16] = system: THRa:RXRa (NR concentration 90 nM, RXRa partner concentration 90 nM)
Outline: as §1

[17] = system: THRa homodimer (NR concentration 90 nM)
Outline: as §1

[18] = system: VDR:RXRa (NR concentration 270 nM, RXRa partner concentration 90 nM)
Outline: as §1

[19] = system: VDR homodimer (NR concentration 270 nM)
Outline: as §1

Sequence | PBM binding z-score [1] | PBM binding z-score [2] | PBM binding z-score [3] | PBM binding z-score [4] | PBM binding z-score [5] | PBM binding z-score [6] | PBM binding z-score [7] | PBM binding z-score [8] | PBM binding z-score [9] | PBM binding z-score [10] | PBM binding z-score [11] | PBM binding z-score [12] | PBM binding z-score [13] | PBM binding z-score [14] | PBM binding z-score [15] | PBM binding z-score [16] | PBM binding z-score [17] | PBM binding z-score [18] | PBM binding z-score [19]
CGAACTAGGTCAGATCAGGACAGTGAAGGATGAT | 7.59 | 7.23 | 0.934 | 0.164 | 1.18 | 1.83 | 0.129 | 1.19 | -0.0983 | 3.17 | 2.33 | 2.68 | 4.03 | 0.645 | 1.52 | 4.73 | 1.25 | 1.12 | -0.038
TGAATGAAGTTATAAGATCAGGGAACGTTGCAAA | -1.2 | -0.333 | 0.559 | 0.214 | -0.63 | -0.502 | -0.359 | -0.42 | 0.115 | -1.82 | -0.946 | -0.0858 | -0.101 | -0.953 | -0.319 | -0.471 | -0.931 | -0.457 | -0.524
CCGACTGGGGCATGAGGTTACCATAAGCCAGCCC | 3.01 | 3.6 | -1.07 | -0.773 | 0.383 | 0.287 | -0.219 | 1.06 | -0.49 | 1.42 | 1.43 | 1.29 | 0.922 | -0.569 | 1.25 | 1.89 | 0.853 | -0.146 | -0.0736
AGTCAAAGTTCAGGACGAGGTAACCTAAAGCACG | -0.128 | 2.2 | 0.0369 | 0.548 | 2.47 | 2.74 | 1.53 | 2.96 | 0.958 | 4.23 | 3.52 | 4.84 | 4.86 | 2.85 | 3.15 | 3.88 | 1.92 | 2.94 | 2.29
AGTCAAAGTTCACTAGGTAATGTAAGATTCAGCT | 2.34 | 4.44 | 1.59 | 2.13 | 2.35 | 4.01 | 2.75 | 3.26 | 1.29 | 4.78 | 3.71 | 4.84 | 5.6 | 4.39 | 3.73 | 1.91 | -0.139 | 3.84 | 3.81
TCTTGCAGATCAAGCAGGTTAAGAAAGCCTGAGT | 0.549 | -0.312 | -0.516 | -0.801 | -0.945 | 0.199 | -0.285 | 0.324 | -1.11 | -0.136 | -0.292 | -0.332 | -0.629 | 0.253 | -0.0969 | 0.0949 | -0.484 | 0.157 | -0.141
TCGAGTAGGTTACCAGTGGGGCATTCAGCTTTCT | 3.82 | 3.43 | -0.827 | -0.418 | 0.236 | -0.206 | -0.913 | 0.372 | -1.02 | 0.865 | 0.636 | 1.06 | 0.275 | 0.241 | 0.437 | 0.157 | -0.534 | 0.134 | -0.388
TCTAGAAGGCCAGAGGGTCACTCAAGAGGTACGG | 1.75 | 0.693 | -0.301 | 0.186 | 1.22 | 1.64 | 0.0475 | 2.54 | 0.19 | 2.68 | 3.16 | 3.17 | 2.72 | 0.844 | 3.03 | 1.75 | -0.0793 | 2.05 | 0.435
